SF-1 inh = SF-1 (human) inhibition; Q13285; CHO-K1 Gal4-SF-1 LBD luciferase reporter; inhibition, % at 10 µM; 65,000 compounds, 0.55% hits; AID 525;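 active = inhibition above the mean inhibition of all tested compounds plus 3 SD, cut at about 48% in these data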;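 note: 0% = SF-1 transfected cells with DMSO and 100% = mock-transfected cells lacking SF-1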
Target sequence (Q13285 whole entry, looked up, the tested form may be a part): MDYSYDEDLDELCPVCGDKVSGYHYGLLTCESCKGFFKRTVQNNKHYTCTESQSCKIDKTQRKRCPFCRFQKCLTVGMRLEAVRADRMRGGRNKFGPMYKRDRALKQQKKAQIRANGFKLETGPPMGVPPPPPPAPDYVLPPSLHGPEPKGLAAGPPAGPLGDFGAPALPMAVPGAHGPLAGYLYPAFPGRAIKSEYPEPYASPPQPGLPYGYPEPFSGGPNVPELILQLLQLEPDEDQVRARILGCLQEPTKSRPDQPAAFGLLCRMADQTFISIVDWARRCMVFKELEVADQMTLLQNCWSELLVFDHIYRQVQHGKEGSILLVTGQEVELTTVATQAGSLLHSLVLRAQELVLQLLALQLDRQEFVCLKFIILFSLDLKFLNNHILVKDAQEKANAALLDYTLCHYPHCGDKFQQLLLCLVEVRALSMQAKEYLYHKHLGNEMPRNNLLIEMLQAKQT
An asterisk follows results filed as active. The full list was thinned out, with hits kept by preference.

SMILES | SF-1 inh
COc1cc(C(=O)Oc2c(CN3CCOCC3)cc(Cl)c3cccnc23)cc(OC)c1OC | 55*
CCOc1ccc(-c2cc(CCCC(=O)Nc3cc(OC)ccc3OC)no2)cc1 | 57*
NC(=O)c1nsc(C(=O)N(CC(=O)NCc2ccc3c(c2)OCO3)C2CCCCC2)c1N | -29
Cc1ccccc1OC(=O)CCC(=O)OCCCC(F)(F)C(F)(F)F | -3
CC(=O)c1cccc(NC(=O)c2cc(C(C)C)on2)c1 | -74
O=C1NC(NS(=O)(=O)c2ccccc2)(C(F)(F)F)C(=O)N1Cc1cccnc1 (centres undefined) | 10
CN(C)CCN1C(=O)C(=O)/C(=C(/O)c2ccccc2)C1c1ccccc1F (centres undefined) | -2
COc1ccc(C)cc1NC(=O)C1CCCN(S(=O)(=O)c2c(C)noc2/C=C/N(C)C)C1 (centres undefined) | 6
COc1cccc(Cn2c(-c3nonc3N)nc3ccccc32)c1 | -62
COc1cc(NS(=O)(=O)c2ccc(C)cc2C)cc(OC)c1OC | 62*
CC(=O)N=C(N)Sc1nc2ccccc2[nH]1 | -98
CCOC(=O)c1c(C)nc(-c2ccccc2)nc1N | -58
CC(C)Sc1nnc(Nc2ccccc2)s1 | -106
COc1ccc(OC)c(NC(=O)CCN2CCCC(C)C2)c1 (centres undefined) | -1
CCOC(=O)C1CCN(S(=O)(=O)c2c(C)[nH]c(=O)[nH]c2=O)CC1 | -10
CCOC(=O)CC(=O)CSc1nnc2c(n1)[nH]c1ccccc12 | -53
O=C(CN1C(=O)CSC1=O)N1CCc2ccccc2C1 | -5
CCN1C(=O)CC(C(=O)NC)SC1=Nc1cc(Cl)c(O)c(Cl)c1 (centres undefined) | 10
Nc1ncnc2c1ncn2C1CCC(CO)C(O)C1 (centres undefined) | -1
O=C(Nc1nnc(C2CCCC2)s1)C1CCN(S(=O)(=O)c2ccc(Cl)cc2)CC1 | -1
COc1c(C)cccc1C(=O)Nc1ccc(CN2CCOCC2)cc1 | -62
CN(C1CCS(=O)(=O)C1)S(=O)(=O)c1ccc(C2CCCCC2)cc1 (centres undefined) | 6
COc1cccc(CN(Cc2cccnc2)S(=O)(=O)c2ccc(-n3cnnn3)c(C)c2)c1 | 4
O=C(CC(=O)c1ccccc1)Nc1ccc2c(c1)OCCO2 | -61
Cc1occc1-c1nnc(SCC(=O)NCc2ccco2)n1CC(C)C | -5
SMILES | SF-1 inh
O=C(NCCCN1CCCCCC1)c1ccc2c(c1)NC(=O)C(N1CCOCC1)S2 (centres undefined) | 8
O=C(c1ccc(CS(=O)(=O)Cc2ccc(Cl)cc2)o1)N1CCCC1 | 5
CCOc1cc(C(=O)CSc2nnc(CNc3ccc(Cl)cc3)o2)ccc1NC(=O)CC | 56*
CC(C)CCNC(=O)CN(CCN1CCOCC1)C(=O)Cn1nnc(-c2ccc(F)cc2)n1 | -12
COCCN(CC(=O)NCc1ccccc1)C(=O)CCC(=O)Nc1nccs1 | -15
Clc1ccc(-c2nc(-c3ccccn3)no2)cc1Cl | 51*
Cc1nn(-c2ccccc2)c(C)c1C(=O)OCC(=O)c1c(N)n(CC(C)C)c(=O)n(C)c1=O | 55*
CCCCC1CCC(c2nc(-c3ccccn3)no2)CC1 (centres undefined) | -52
O=C(CCN1C(=O)c2ccccc2C1=O)OCn1nnc2ccccc2c1=O | 4
COc1cc(-c2nnc3sc(-c4cccs4)nn23)cc(OC)c1OC | 16
CC(C)c1nnc(NC(=O)c2cnccn2)s1 | -51
Cc1cccc(-n2ncc3c(N4CCOCC4)ncnc32)c1 | 65*
O=C(NCCOc1ccccc1)c1ccc2c(c1)OCO2 | 59*
O=S1(=O)Nc2c(ccc3cccnc23)-c2ccccc21 | 91*
O=C(NCCC1=CCCCC1)NC1CCCCC1 | -20
c1ccc(CCc2nc(-c3ccccn3)no2)cc1 | -35
CCCc1nnc(NC(=O)CCC(=O)N2CCCCCC2)s1 | 8
Cc1ccc(-c2cc3c(nn2)-c2ccccc2C3=O)cc1 | 88*
O=C(Nc1ccc2c(c1)OCCO2)c1c(F)cccc1F | -56
C=CCNC(=O)NS(=O)(=O)c1ccc(C)cc1 | 4
O=C(Cn1nc(-c2ccc(Cl)cc2)ccc1=O)NCCN1CCOCC1 | 3
O=C(c1ccccc1)c1c[nH]c2cc3c(cc2c1=O)OCCO3 | -50
Cc1cccc(CN2CCC(CNC(=O)C3CCCN(S(=O)(=O)c4cnc[nH]4)C3)CC2)c1 (centres undefined) | -3
Nc1nonc1-c1nc2ccccc2n1Cc1ccc(Cl)cc1 | 22
Cc1cc(C)n2nc(SCC3COc4ccccc4O3)nc2n1 (centres undefined) | -55
SMILES | SF-1 inh
CN(C)c1cccc(C(=O)NC2CCCCCC2)c1 | -75
CCOC(=O)c1c(NC(=O)CSc2nc(C)cc(C)c2C#N)sc(C(C)=O)c1C | 0
CC(=O)NCCc1nc2ccccc2n1Cc1ccccc1 | 32
CCOC(=O)N1CCN(S(=O)(=O)c2ccc3c(c2)CCN3C(=O)CC)CC1 | 20
Cc1cccc(NC(=O)Nc2ccc(C#N)cc2)n1 | 71*
COc1ccc(OC)c(-n2nnnc2SCC(=O)Nc2ccc(C(=O)N3CCCCC3)cc2)c1 | 14
Fc1ccc(OCc2nn3cnnc3s2)cc1 | 12
CCCc1cc(=O)n2[nH]c(-c3ccc(Br)cc3)cc2n1 | -112
CCOc1ccccc1-c1nc(-c2ccc(C)nc2OC)no1 | -58
